Reference: PubChem BioAssay
Where “and” joins values, the source holds several entries; their conditions need not be identical. Equal entries are not always repeated. Inconclusive results are not listed. Calls of active or inactive are those of the source. Unless noted, the limit is not given here; nearly all actives have AC50 up to about 26 µM.

How the values were obtained:
[1] = viability loss in pontine glioma line – cell-based, SU-DIPG-XXV, MIPE5.0, CellTiter-Glo, qHTS, dose response (AID 1347065); conditions: CellTiter-Glo ATP luminescence;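 also: cells exposed to compound for 48 hours before ATP readout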
[2] = SU-DIPG-VI glioma cell viability, MIPE4.0 library, CellTiter-Glo luminescence, qHTS (AID 1347066; cut-off not given, nearly all actives have AC50 up to about 30 µM;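 also: cells exposed to compound for 48 hours before readout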); conditions: CellTiter-Glo ATP luminescence
[3] = JHH-DIPG-1 glioma cell viability, MIPE5.0 library, CellTiter-Glo luminescence, qHTS (AID 1347067); conditions: JHH-DIPG-1 glioma viability, CellTiter-Glo ATP luminescence;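 also: cells exposed to compound for 48 hours before readout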
[4] = SU-DIPG-XXV glioma cell viability, MIPE5.0 library, qHTS (AID 1347068; cut-off not given, nearly all actives have IC50 up to about 30 µM;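 as to IC50: cells exposed to compound for 48 hours before viability readout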)
[5] = sensitizers of A549 cells to miR-34 induction, primary screen, imaging, A549 dox-inducible miR-34, nuclei and caspase counts (AID 1347080;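 active = compounds whose cell count with miR-34 switched on is under 0.7 times the count with it off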); conditions: A549 miR-34 inducible, Hoechst nuclei count, 48 h
[6] = phospholipid biosynthesis inhibitors in animal cells, primary screen, cell-based, LOPAC library, screen 4 (AID 1347384; call rule not given here); conditions: phospholipid biosynthesis inhibition screen, at 10 µM
[7] = survival rescue of mitochondrial mutant cells in low glucose, primary screen, MELAS cybrids, Rieske KO mouse fibroblasts, CellTiter-Glo (AID 1508586;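 active = mean z-score across replicates of 1.96 or higher in either the MELAS or the Rieske mutant cell line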;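 also: z relative to plate mean and SD of compound and empty wells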)
[8] = biological target: NAD(+) hydrolase SARM1 (Homo sapiens) (UniProt Q6SZW1); test: SARM1 TIR NADase inhibitors, cell lysate, NAD-Glo luminescence (AID 1508614;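 active = compound whose remaining NAD level is above about 45 nM, limit read from the data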;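 also: higher remaining NAD means stronger inhibition of SARM1 NADase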); conditions: SAM-TIR HEK293T lysate NADase, at 1 µM, stronger effect = higher value
[9] = biological target: Mitogen-activated protein kinase 7 (Homo sapiens) (UniProt Q13164); test: ERK5 transactivation activators in reporter cells, primary screen, cell-based, HTS (AID 1508626;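 active = luciferase signal above three times the same-plate solvent-only control wells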;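 also: luciferase driven by Gal4-ERK5 fusion binding five Gal4 sites before minimal TATA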); conditions: HeLa Gal4-ERK5 transactivation, 18 h, at 5 µM, stronger effect = higher value
[10] = viability rescue of complex I mutant cybrids, primary screen, cell-based, galactose medium, ATP luminescence (AID 1645843;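 active = z-score of at least 1.8 in each of two replicates, scored against plate mean and spread of sample wells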;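 also: positive z means more ATP and so rescue of galactose-driven cybrid death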); conditions: complex I mutant cybrid cells, 72 h, stronger effect = higher value
[11] = stronger effect = lower value, cell number ratio, induced over uninduced
[12] = measured here: relative caspase fold change +Dox/-Dox
[13] = measured here: total cells with miR-34 induction, stronger effect = lower value
[14] = measured here: total cells without miR-34 induction
[15] = MELAS cybrid survival, CellTiter-Glo 48 h, stronger effect = higher value
[16] = Rieske KO mouse fibroblast survival, CellTiter-Glo 72 h

Chain of NAD(+) hydrolase SARM1 (Homo sapiens) (Q6SZW1 whole entry, looked up, the tested form may be a part): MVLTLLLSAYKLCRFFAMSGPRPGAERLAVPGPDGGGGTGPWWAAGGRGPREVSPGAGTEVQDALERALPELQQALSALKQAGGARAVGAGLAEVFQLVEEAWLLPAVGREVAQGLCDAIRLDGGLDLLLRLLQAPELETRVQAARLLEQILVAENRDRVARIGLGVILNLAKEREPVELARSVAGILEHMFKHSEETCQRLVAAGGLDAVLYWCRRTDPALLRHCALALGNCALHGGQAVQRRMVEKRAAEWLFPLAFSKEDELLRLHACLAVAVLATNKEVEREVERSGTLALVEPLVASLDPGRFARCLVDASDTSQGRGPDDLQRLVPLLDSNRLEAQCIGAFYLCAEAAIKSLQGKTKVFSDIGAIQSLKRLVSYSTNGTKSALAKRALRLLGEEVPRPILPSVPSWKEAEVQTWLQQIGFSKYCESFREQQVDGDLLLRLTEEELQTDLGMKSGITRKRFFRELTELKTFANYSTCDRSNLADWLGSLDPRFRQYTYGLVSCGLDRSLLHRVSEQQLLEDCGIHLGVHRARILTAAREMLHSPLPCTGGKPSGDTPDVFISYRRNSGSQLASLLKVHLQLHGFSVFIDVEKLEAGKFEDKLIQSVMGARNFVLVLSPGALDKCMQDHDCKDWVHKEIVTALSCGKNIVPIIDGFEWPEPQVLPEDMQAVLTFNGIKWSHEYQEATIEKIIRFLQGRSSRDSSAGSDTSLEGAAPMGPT
Chain of Mitogen-activated protein kinase 7 (Homo sapiens) (Q13164 whole entry, looked up, the tested form may be a part): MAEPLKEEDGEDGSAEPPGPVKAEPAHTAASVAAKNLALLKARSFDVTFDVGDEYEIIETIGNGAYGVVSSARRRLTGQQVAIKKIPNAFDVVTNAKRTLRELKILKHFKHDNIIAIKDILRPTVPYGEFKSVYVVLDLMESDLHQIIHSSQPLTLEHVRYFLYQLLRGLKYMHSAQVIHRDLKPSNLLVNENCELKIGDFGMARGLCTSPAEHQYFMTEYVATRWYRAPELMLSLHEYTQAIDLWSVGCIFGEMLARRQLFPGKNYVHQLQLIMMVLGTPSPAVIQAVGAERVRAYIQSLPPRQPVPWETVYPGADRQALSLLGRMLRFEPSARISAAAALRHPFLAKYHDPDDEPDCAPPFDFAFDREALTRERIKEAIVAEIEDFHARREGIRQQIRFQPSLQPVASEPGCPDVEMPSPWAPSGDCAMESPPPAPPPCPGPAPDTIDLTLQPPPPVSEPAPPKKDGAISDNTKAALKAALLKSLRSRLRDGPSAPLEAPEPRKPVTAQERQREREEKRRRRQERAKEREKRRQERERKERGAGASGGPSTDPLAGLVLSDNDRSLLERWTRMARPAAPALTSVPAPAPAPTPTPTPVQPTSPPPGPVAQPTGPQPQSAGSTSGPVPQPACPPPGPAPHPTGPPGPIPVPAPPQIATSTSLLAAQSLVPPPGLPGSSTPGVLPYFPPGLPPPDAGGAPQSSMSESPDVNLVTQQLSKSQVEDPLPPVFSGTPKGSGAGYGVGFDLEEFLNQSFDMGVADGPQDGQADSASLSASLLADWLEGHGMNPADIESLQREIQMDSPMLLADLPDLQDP

| Compound | AC50 [1] | AC50 [2] | AC50 [3] | IC50 [4] | fold change [5, 11] | fold change [5, 12] | cell count [5, 13] | cell count [5, 14] | outcome [6] | z-score [7, 15] | z-score [7, 16] | remaining NAD [8] | luciferase signal [9] | z-score [10] | outcome [1] | outcome [2] | outcome [3] | outcome [4] |
| --- | --- | --- | --- | --- | --- | --- | --- | --- | --- | --- | --- | --- | --- | --- | --- | --- | --- | --- |
| O=C(Nc1ccc([N+](=O)[O-])cc1Cl)c1cc(Cl)ccc1O | 1.18 µM (active) | 0.59 µM (active) | 0.833 µM (active) | 1.32 µM (active) | 0.851 (inactive) and 1.03 (inactive) and 1.1 (inactive) | 0.641 and 1.64 and 2.16 | 1500 and 2060 and 8890 | 1770 and 2000 and 8060 | active | -1.03 (inactive) | -0.036 | 10 nM (inactive) | 24 AU (inactive) | -1.18 (inactive) |  |  |  |  |
| CCCCN(CCCC)CCC(O)c1cc2c(Cl)cc(Cl)cc2c2cc(C(F)(F)F)ccc12 (configuration not stated) | 23.5 µM (active) | 23.5 µM (active) | 16.6 µM (active) | 20.9 µM (active) | 0.972 (inactive) | 0.81 | 8330 | 8580 |  | -1.05 (inactive) | -0.678 |  |  |  |  |  |  |  |
| CC(=O)O[C@H]1C[C@@H]2CC[C@@H]3[C@H](CC[C@@]4(C)[C@H]3C[C@H]([N+]3(C)CCCCC3)[C@@H]4OC(C)=O)[C@@]2(C)C[C@@H]1N1CCCCC1 |  |  |  |  | 0.831 (inactive) | 1.81 | 8710 | 10500 |  | 0.144 (inactive) and 0.341 (inactive) | -0.264 and -0.536 | 10 nM (inactive) | 52 AU (inactive) | 0.335 (inactive) | inactive | inactive | inactive | inactive |
| C[C@]12CC[C@@H]3c4ccc(O)cc4CC[C@H]3[C@@H]1C[C@@H](O)[C@@H]2O |  |  | 23.5 µM (active) |  | 0.957 (inactive) and 0.899 (inactive) | 0.729 and 1.36 | 9380 and 8690 | 9810 and 9670 |  | 0.707 (inactive) and -0.312 (inactive) | 0.79 and 0.38 | 10 nM (inactive) | 64 AU (inactive) | 0.76 (inactive) | inactive | inactive |  | inactive |
| O=C(O)c1cn(-c2ccc(F)cc2)c2cc(N3CCNCC3)c(F)cc2c1=O |  |  |  |  | 0.867 (inactive) and 0.86 (inactive) | 3.37 and 1.06 | 11600 and 8760 | 13400 and 10200 |  | 0.702 (inactive) and 0.944 (inactive) | 0.262 and 0.886 | 14 nM (inactive) | 72 AU (inactive) | 0.12 (inactive) | inactive | inactive | inactive | inactive |
| C#C[C@]1(O)CC[C@H]2[C@@H]3CCc4cc(OC)ccc4[C@H]3CC[C@@]21C |  |  |  |  | 0.882 (inactive) | 0.717 | 9180 | 10400 |  | 1.7 (inactive) | 0.807 | 10 nM (inactive) | 80 AU (inactive) |  | inactive | inactive | inactive | inactive |
| CN(C)CCc1c[nH]c2ccc(CS(=O)(=O)N3CCCC3)cc12 |  |  |  |  | 0.94 (inactive) | 1.05 | 7180 | 7640 |  | -0.0807 (inactive) | -0.352 | 10 nM (inactive) | 52 AU (inactive) |  | inactive | inactive | inactive | inactive |
